# Screening results (PubChem)
# Only a selection was taken, and hits are over-represented in it overall.
# Pf Dd2 inh = qHTS Primary assay for Inhibitors of Plasmodium falciparum Dd2 growth in vitro | actives 4.3% (n = 120,000) | P. falciparum Dd2 growth, SYBR Green, 72 h | Potency, µM (top dose mostly 28.9 µM), for the others: at the top dose activity, negative = inhibition, actives largely listed as inhibitors; active means well fitted inhibition curve with a large enough effect;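 further: plate controls were DMSO vehicle for no effect and reference drug for full effect; nearly all actives have a fitted effect of over 65% in size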
#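 Infected erythrocytes (Dd2, 0.3% parasitemia, 2.5% hematocrit final) are added to compound in RPMI-1640/Albumax II medium, grown 72 h at 37C in low oxygen, then lysed with saponin/Triton-X containing SYBR Green and read by fluorescence.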
# Active calls of the source: *; i = inactive; [ ] = another dose, or the depositor's remark. Potency means the concentration at half of the fitted maximal effect.
SMILES,Pf Dd2 inh
COc1ccc(-c2nn(-c3ccccc3)cc2CN2CCC(C#N)CC2)c(F)c1,11µM*
COc1cccc(-c2nc(-c3c(C)noc3C)cc3c2cc(C)n3C)c1OC,-6%[44.1 µM]
O=C(Nc1ccc(Cl)cc1Cl)c1cccn2cncc12,13µM*
Cc1ccc(CC(=O)N[C@@H]2CN(c3ccncn3)C[C@H]2CN(C)C)cc1,7%
Cc1cccc(Cn2c(SCc3ccc(C(=O)NCc4ccccc4F)cc3)nc3cccnc32)c1,-27%
FC(F)(F)Oc1ccc(Nc2cnc3ccc(N4CCOCC4)nn23)cc1,11µM*
COc1cccc(NC(=O)Cn2c(=O)n(Cc3ccc(F)cc3)c(=O)c3sc4ccccc4c32)c1,-25%
CCOc1ccc(-c2cc3nc(C4CCN(C(=O)OC(C)(C)C)CC4)c(C(=O)Nc4ccc(C)cc4Cl)cn3n2)cc1,4µM*
CC(C)(C)CN1CCOC[C@H]1c1ncc(-c2ccc(Cl)cc2)[nH]1,-3%[44.1 µM]
CC1(c2ccccc2)CCCN(c2cncc(C(=O)N3CCOCC3)n2)C1 (centres undefined),11µM*
COc1ccc(C(CNC(=O)COc2ccc(C)c(C)c2)N2CCCCC2)cc1 (centres undefined),11µM*
Cc1cccc(CN2C[C@@H](CO)[C@H](c3nc(C)no3)C2)c1,-7%
O=C(NCc1ccccc1)c1ccc2oc(=O)n(Cc3ccccc3)c2c1,0%
Cc1noc(C)c1-c1cc(-c2cccc(N[S+](C)(=O)[O-])c2)cn2cncc12,i
CNC(=O)[C@H]1C[C@H](Oc2ccccc2)CN1C(=O)Nc1cccc(C)c1,-7%
Cc1c(C(=O)N2CCC(c3nc4ccccc4s3)CC2)oc2cc(Br)ccc12,-18%
COc1ccc2c(c1)C=C(CN1CCCn3nc(C(C)O)cc3C1)CO2 (centres undefined),-9%
CCc1c(C)sc2c1CCN(Cc1cccc(OC)c1)C2c1ccccc1 (centres undefined),7.9µM*
Cc1ccc(NC(=O)N2CCN3CCCCC3C2)cc1F (centres undefined),-14%
CCCCS(=O)(=O)c1oc(-c2ccc(F)cc2)nc1S(=O)(=O)c1ccc(C)cc1,-3%
CC(NC(=O)OCc1ccccc1)c1nc2cccnc2n1C1CCCCC1 (centres undefined),-25%
COCCn1c(SCC(=O)c2c[nH]c3ccccc23)nc2cc(C(=O)NC(C)C)ccc2c1=O,-16%
COC(=O)CNC(=O)c1cc(-c2cnccc2Cl)c2cccn2n1,1%
CN(C)Cc1cn2c(=O)n(C)cc(-c3ccc(F)c(Cl)c3)c2n1,2.5µM*
CCOc1ccc(NC(=O)Cn2c(=O)n(CC3CCC(C(=O)NCCc4ccccc4)CC3)c(=O)c3ccccc32)cc1 (centres undefined),-10%
SMILES,Pf Dd2 inh
Cc1cccc(C(=O)N2CCCN(Cc3ccncc3)C(c3ccccc3)CC(=O)NCC2)c1 (centres undefined),2.2µM*
COc1ccccc1C(=O)NCc1nnc2cc(-c3nc(C)no3)ccn12,-13%
COCC(=O)Nc1ccc([C@H]2OCC(=O)N(C3CCOCC3)[C@@H]2CO)cc1,i
O=C(c1ccc(Cl)nc1)N1CCc2nc(-c3ccccc3)nc(-c3ccc(Cl)cc3)c2C1,i
COC(=O)N1CCc2nc(-c3ccc(OC)cc3)nc(-c3ccccc3)c2C1,i
O=C(NCC(c1cccnc1)N1CCN(Cc2ccccc2)CC1)C(=O)Nc1cccc(Cl)c1 (centres undefined),4µM*
O=C(C1CC1)N1C[C@@H]2OCC(=O)N(Cc3cccnc3)[C@@H]2C1,6%[44.1 µM]
O=C(NCCc1ccccc1)N1CCCC(Cn2c(C3CC3)nc3cccnc32)C1 (centres undefined),i
O=C1c2oc3ccccc3c(=O)c2C(c2cccc(O)c2)N1Cc1ccc(F)cc1 (centres undefined),14µM*
CC(C)C(=O)Nc1ccc(C2(C(=O)O)CCCCC2)cc1,-14%
Cc1ccc(S(=O)(=O)Nc2ccc(C)n(CC(=O)N(C)C)c2=O)cc1,i
COc1ccc(-n2nc(C3CCN(C(=O)c4ccccc4)CC3)[nH]c2=O)cc1,-21%
O=C(c1ccc2c(c1)N(Cc1ccc(F)cc1)CCS2)N1CCN(c2ccccc2)CC1,10µM*
O=C1CCC(C(=O)N2CCCn3nc(C(=O)Nc4ccccc4)cc3C2)=NN1,-4%
COC(=O)[C@@H]1Cc2ncn(Cc3ccc(OC)cc3)c2CN1C(=O)c1ccc(F)cc1,-40%[44.1 µM]
Cc1cccc(Cn2c(SCc3ccc(C(=O)NC4CCCCC4)cc3)nc3ccncc32)c1,-16%
C[S+](=O)([O-])N1Cc2ccccc2CC2(CCCN(CCc3ccccc3)C2)C1 (centres undefined),-29%
Cn1nccc1CN1CCC2(CC1)CC(=O)c1ccc(Cl)cc1O2,i
Cc1ccc(-c2nn3c(C)nnc3c3ccccc23)cc1S(=O)(=O)NCCO,8%
COc1ccccc1C(=O)N1CCC(Oc2ncccc2C(=O)N2CCCCC2)C1 (centres undefined),-10%
COc1ccc(C(=O)N2CCCC2)c(OC2CCN(C(=O)C3C=CCN3)CC2)c1 (centres undefined),0%
COCCN1C(=O)c2cccn2CC1CNC(=O)c1ccccc1OC (centres undefined),-18%
Cc1cc(CN2CCC3(CC2)CN(c2ccncn2)CC3CO)n(C)n1 (centres undefined),i
CNC(=O)[C@@H]1CN(C(=O)Cc2ccc(OC)c(Cl)c2)C[C@H]1COC,-17%
COc1ccccc1NC(=O)C(=O)c1cc(C)n(-c2cc(C)cc(C)c2)c1C,24%
SMILES,Pf Dd2 inh
COc1ccc(Cl)cc1NC(=O)Cn1c(-c2ccccc2)nc(C)c(CCO)c1=O,i
COc1ccccc1OCCn1c(-c2ccc(Cl)cc2)nc2ccccc2c1=O,-10%
C=CCN(C)C[C@H]1CN2CC[C@H]1C[C@@H]2CNC(=O)Nc1cccc(C#N)c1,-25%[44.1 µM]
OC1(c2csc(CN3CCc4ccccc4C3)n2)CCN(CC2CCCCC2)CC1,3.2µM*
CN(Cc1ccc(F)cc1)CC1CCCCC1,23%[44.1 µM]
COc1ccccc1C(=O)N1CCC2(C1)C(=O)Nc1ccccc12 (centres undefined),1%
CS(=O)(=O)N1CCCN(S(=O)(=O)c2ccccc2)CCC(=O)NCC1,-19%
Cc1cc(C)cc(C(=O)Nc2cccc(-c3nnc4n3CCCC4)c2)c1,3.2µM*
CCc1noc([C@@H]2CC(F)(F)CN2C(=O)c2ccc(C#N)cc2)n1,28%
CC(C)Cc1ccc(S(=O)(=O)N2CCCC(Cn3cnc4cccnc43)C2)cc1 (centres undefined),-10%
Cc1nc2c(c(-c3ccc(O)cc3)n1)CN(Cc1ccc(C(F)(F)F)cc1)CC2,-3%
CC(C)c1ccc(NC(=O)Cn2c(=O)n(CCc3ccccc3)c(=O)c3ccccc32)cc1,14%
CC(C)C(=O)N1CCC2(CC1)CCC(O)(CN(C)C)CC2,-13%
CN1C(=O)C2(SCC(=O)N2c2cccc(C(F)(F)F)c2)c2ccccc21 (centres undefined),-4%
O=c1c2ccccc2nc(/C=C\c2ccc(F)cc2)n1-c1ccccc1F,i
COc1cccc(NC(=O)c2ccc3c(c2)NC(C)(COc2ccc4[nH]ccc4c2)CO3)c1 (centres undefined),-4%
COc1ccc(C(=O)N2CCCCC2c2n[nH]c(C)n2)cc1 (centres undefined),-4%
CC(C)NC(=O)C[C@@H]1c2nc(NC(=O)c3ccc(F)cc3)sc2C[C@@H]2[C@](C)(CO)[C@H](O)CC[C@]21C,i
O=C(c1ccc2oc(-c3cccc(F)c3)nc2c1)N1CCCCC1CCO (centres undefined),-17%
